# Assay outcomes (PubChem BioAssay)
# HP1b binding inh – HP1-beta chromodomain-methylated histone interaction inhibition. AlphaScreen HP1-beta / biotin-H3K9me3 peptide binding. hit rate 0.56% among 390,000. P83916. Potency, µM (titrated, usually from 114 µM), without a hit: at the top dose activity change, negative = inhibition, usual class: inhibitors. AID 540317; also: nearly all actives have a fitted effect of over 70% in size
#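 Compound inhibition of the preformed complex between 50 nM HP1-beta and 50 nM biotinylated H3K9me3 peptide was read by AlphaScreen. Buffer was PBS pH 7.4 with 0.01% Tween-20. Incubations ran 30 min at room temperature, with 10 ug/mL donor/acceptor beads.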
# G9a block – blocks human histone lysine methyltransferase G9a; Q96KQ7; G9a H3K9 monomethylation, AlphaScreen, 2 h; Potency, µM (series often up to 102 µM), without a hit: at the highest dose activity, negative = inhibition, most hits filed as inhibitors; hit rate 8.8% among 350,000; also: % is scaled to controls: 0 for no effect and ±100 for the full control effect; nearly all actives have a fitted effect of over 75% in size
#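 AlphaScreen detection with an anti-monomethyl H3K9 antibody quantified product after a 2 h room-temperature reaction containing 500 nM biotinylated H3K9 peptide, 20 µM SAM and 20 nM enzyme, which had been preincubated 15 min with compound.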
# BAZ2B block – blocks human BAZ2B. Q9UIF8. AlphaScreen BAZ2B-H3K14Ac peptide displacement. Potency, µM (top dose mostly 114 µM), for the others: top-dose activity change, negative = inhibition, usual class: inhibitors. hit rate 4.4% among 360,000. AID 504333; also: % is scaled to controls: 0 for no effect and ±100 for the full control effect; nearly all actives have a fitted effect of over 60% in size
#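 AlphaScreen displacement: compounds (up to 110uM) incubated 30 min at room temperature with a preformed 50 nM BAZ2B/50 nM biotinylated H3K14Ac peptide complex in PBS pH 7.4 with Tween-20. Donor and acceptor beads at 10 ug/mL final added, 20 min light-protected before reading.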
# JMJD2A Tudor – blocks the human JMJD2A Tudor domain. AID 504339. AlphaScreen JMJD2A-Tudor / H3K4me3 peptide binding. O75164. hit rate 4.4% among 390,000. Potency, µM (top dose mostly 114 µM), without a hit: at the top dose activity change, negative = inhibition, usual class: inhibitors; also: % is scaled to controls: 0 for no effect and ±100 for the full control effect; nearly all actives have a fitted effect of over 50% in size
# GLS inhibitor – glutaminase GLS (human) inhibition | O94925 | GLS enzymatic activity, qHTS titration | Potency, µM (highest dose often 45.5 µM), for the others: top-dose activity change, negative = inhibition, usual class: inhibitors | hit rate 0.21% among 410,000; also: % is scaled to controls: 0 for no effect and ±100 for the full control effect
#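 Coupled fluorescence readout: glutamate oxidase/HRP/Amplex Red detect glutamate formed by hKGA from L-glutamine (1 mM solution added). Buffer 45 mM KH2PO4 pH 8.2, 0.02% Tween-20; reads at t0 and 30 min RT.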
# An asterisk follows results filed as active; ? = inconclusive; / = not tested or not shown; [ ] = dose if it differs, or a comment. In the library only some 10% were active in any assay of this set; here they are far more common. Calls follow the shape of the dose curve; as a rule, active = well fitted curve in the direction sought with a large enough effect; inconclusive = small, poorly fitted or top-dose-only effect, or another doubt; inactive = no such curve, though single readings can be large; an effect the other way counts as inactive or inconclusive. Potency is read from the fitted curve at half-maximal effect.
SMILES,HP1b binding inh,G9a block,BAZ2B block,JMJD2A Tudor,GLS inhibitor
CSc1n[nH]c(NC(C)=O)n1,-10%,21%[59 µM],?,11µM*,4%
COc1ccc(NC(=O)C2CCCN2c2ccc(OC)c(OC)c2)cc1OC (stereo not given),23%,71µM*,0%,-13%,42%
COC(=O)c1ccc(NC(=O)CCS(=O)(=O)c2ccc(C)cc2)cc1,26%,14%,7%,-7%,-1%
O=C(CCS(=O)(=O)Cc1ccccc1)Nc1nc2c(s1)CCCC2,31%,-1%[12.7 µM],1%,-3%,1%
CCN(C(=O)CSc1nnc2c3ccccc3n(CC)c2n1)C1CCS(=O)(=O)C1 (stereo not given),7%,79µM*,-36%,-27%,2%
CCOC(=O)C1CCN(C(=O)CSc2n[nH]c(-c3ccc(F)cc3)n2)CC1,21%[57 µM],-30%[59 µM],-1%,-6%,-7%
COc1ccc(N2CCN(C(=O)c3ccncc3)CC2)cc1,28%,?,-27%,-16%,43%
CCO/C=C1/C(=O)N(CC)c2ccccc21,-2%,?,6%,-9%[11.4 µM],-14%
Cc1ccccc1C(=O)Nc1ccc(S(=O)(=O)N2CCN(C)CC2)cc1,26%,-31%[12.7 µM],-6%,-2%,-2%
N#Cc1nc(Cc2cccc3ccccc23)oc1N1CCN(c2ccccc2)CC1,?,22µM*,?,?,4%
CCc1cccc(NC(=O)Nc2cccs2)c1,-7%,13µM*,?,?,29%
Cc1cccc(C2N(c3nccs3)C(=O)C3CCCN32)c1 (stereo not given),36%,7.9µM*,?,-26%[57.1 µM],-3%
CCN1CCN(c2ccc(S(=O)(=O)N3CCCCC3)cc2NC(=O)c2cccc(Cl)c2)CC1,-15%,32µM*,?,?,-3%
Cc1nn(C)c(C(=O)Nc2ccc(Cl)c([N+](=O)[O-])c2)c1Cl,27%,16µM*,5%,-12%,-2%
O=C(O)c1cc(-c2ccco2)nc2ccccc12,45µM*,28µM*,?,25µM*,?
O=c1cc(-c2ccccc2)[nH]n1-c1ccc([N+](=O)[O-])cc1,?,?,45µM*,35µM*,14%
O=C(CNS(=O)(=O)c1c(Cl)cccc1Cl)OCC(=O)N1CCN(c2ccccc2)CC1,-9%,56µM*,-31%,-24%,6%
CCOc1cccc2sc(N(CCN(C)C)C(=O)c3ccc4ccccc4c3)nc12,-16%,50µM*,?,?,1%
O=C1NN(c2ccccc2)C(=O)/C1=C/c1ccc(Sc2cccc3ccccc23)o1,?,32µM*,10µM*,?,-23%
Cc1ccc(OCCn2cc(/C=C3\C(=O)NN(c4ccccc4)C3=O)c3ccccc32)cc1,-9%,-12%[59 µM],?,?,-11%
CCC(CC)C(=O)Oc1c(Sc2ccccc2[N+](=O)[O-])c(C)nn1C(C)(C)C,?,32µM*,?,-35%,4%
COCCn1c(=S)[nH]c2sc3c(c2c1=O)CCC(C)C3 (stereo not given),15%,20µM*,-5%,-22%,?
C/C(=N\Nc1ccccc1)c1cccc(N)c1,?,8.9µM*,?,?,-12%
COc1cc(CNc2ccccc2SC)ccc1O,0%,?,?,35µM*,15%
CCN1C(=O)/C(=C2\SC(=S)N(CC3CCCO3)C2=O)c2ccccc21 (stereo not given),/,4µM*,10µM*,/,/
O=C(Nc1cc(C(F)(F)F)ccc1Cl)C(NCc1ccccc1)c1ccccc1 (stereo not given),63%,21%[59 µM],17%,24%,-6%
O=C(OCC(=O)N1CCN(C(=O)c2ccco2)CC1)c1cc(-c2ccco2)nc2ccccc12,32µM*,/,20µM*,40µM*,4%
CCOc1ccc(OCC)c(NC(=O)CCc2c(C)nc3c(c2C)c(=O)n(C)c(=O)n3C)c1,15%,9%[59 µM],-18%,-18%,-15%
